The panel holds about 83,000 compounds, 20% with a hit somewhere; the sample as a whole holds those more often.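 A percent growth of 40 corresponds to 60% growth inhibition; 0 means no net growth; -100 means all cells died. Active threshold: below 10.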 Calls of active or inactive are those of the source.
Test system: HL-60(TB) leukemia
Assay: NCI-60 one-dose screen, 48 h (100 = growth as untreated, 0 = no growth, -100 = all killed)
Details: 10 µM unless noted

SMILES | growth
CC(C)N(C(=S)SSC(=S)N(C(C)C)C(C)C)C(C)C | 122% (inactive)
O=C(/C=C/c1ccccc1)c1cccc2ccccc12 | 33.7% (inactive)
CC(=O)OCCC/C(=C\c1ccc2ccccc2c1)[N+](=O)[O-] | -61% (active)
COc1ccc(C(=O)c2sc3nc4c(cc3c2N)CCCC4)cc1OC | 11.4% (inactive)
N#Cc1c(-c2ccc(Cl)cc2)csc1NC(=O)Nc1cccc(C(F)(F)F)c1 | -13% (active)
COc1ccc(-c2c(-c3cc4c(c(OC)c3OC)OCO4)noc2N)cc1 | 16.8% (inactive)
COc1ccc(-c2cc(/C=C3\C(=O)Nc4cc(Cl)ccc43)[nH]n2)cc1 | -11.7% (active)
COc1ccc(/C=C2\N=C(c3ccccc3)N(c3cc(OC)c(OC)cc3C(=O)N3N=C(C)CC3=O)C2=O)cc1 | 107% (inactive)
CC(C)=CCNc1ncnc2c1ncn2C1OC(COP(=O)(O)O)C(O)C1O (stereo not given) | -38.4% (active)
CCCCNC(=O)NS(=O)(=O)Cc1ccccc1 | 88.1% (inactive)
CCOC(=O)c1ccc(NC(=O)N2CC(C)OC(C)C2)cc1 (stereo not given) | 92.8% (inactive)
COc1ccc(C2=NN(C(C)=O)C(c3cccc(Nc4ccnc5cc(Cl)ccc45)c3)C2)cc1 (stereo not given) | 57.2% (inactive)
COC(=O)[C@H](C(C)C)n1c(=O)c2cc(OC)c(OC)cc2c2cnc3[nH]ccc3c21 | 16.1% (inactive)
O=C1NC2(Nc3ccccc31)C(=O)Nc1c(Cl)cc(Cl)cc12 (stereo not given) | 106% (inactive)
C[n+]1cccc(NC(=O)c2ccc3ccc4ccc(C(=O)Nc5ccc[n+](C)c5)nc4c3n2)c1 | 61.4% (inactive)
C/C(CC(=O)NNc1ccc([N+](=O)[O-])cc1)=N\Nc1ccc([N+](=O)[O-])cc1 | 28.8% (inactive)
COc1cccc(-c2nc3sccn3c2-c2ccnc(NCCCNS(=O)(=O)c3ccc(F)cc3)n2)c1 | 12.1% (inactive)
O=C(CNCCO)Nc1ccc2ncnc(Nc3ccc(OCc4cccc(F)c4)c(Cl)c3)c2c1 | 86.9% (inactive)
COCCn1cc(-c2nc(-c3cc4cccnc4n3C)cs2)c2cc(OC)ccc21 | 82.6% (inactive)
CCOC(=O)c1ccc2c(c1)ncn2-c1ccc(NC(=O)Nc2cccc(C)c2)cc1 | 78.3% (inactive)

SMILES | growth
Cc1cnc([C@]23CC[C@@H](C)[C@H](C)[C@H]2C2=CC[C@@H]4[C@@]5(C)Cc6c([nH]c7ccccc67)C(C)(C)[C@@H]5CC[C@@]4(C)[C@]2(C)CC3)o1 | 38.2% [100 µM] (inactive)
Cc1cc(Nc2nc(-c3cccnc3)nc3ccccc23)n[nH]1 | 53.4% (inactive)
O=C(CCl)n1nnnc1Cc1ccccc1 | 83.5% (inactive)
NCCOc1ccccc1/C=C1\c2ccccc2-c2ccc([N+](=O)[O-])cc21 | -59.3% (active)
COc1cc(OC)c(/C=C/S(=O)(=O)Cc2cnc(OC)c(N)c2)c(OC)c1 | -39.5% (active)
CC1=C[C@H]2c3c(c(O)c(O)c4oc(-c5ccccc5)cc(=O)c34)[C@H](c3cc(O)c(O)c4oc(-c5ccccc5)cc(=O)c34)[C@H]2C(C)(C)C1 | -30.1% (active)
COc1ccc(/C(=N\N)C(=O)c2ccccc2)cc1 (tested in a mixture with another compound) | 77.8% (inactive)
O=C(Nc1ccc(Nc2ncnc3sc4c(c23)CCOC4)cc1)Nc1ccc(Cl)c(C(F)(F)F)c1 | 98.9% (inactive)
CCOC(=O)c1cc2c(n1C)-c1nc(NC(C)=O)sc1CCC2 | 102% (inactive)
CCOC(=N)CC(=O)Nc1cccc(C)c1Cl | 111% (inactive)
O=C(Nc1ncc(Cc2ccc(Cl)cc2)s1)C1=NCCCCN1 | 97% (inactive)
O=C1NC(=O)c2c1c1c3ccccc3[nH]c1c1oc3cc(Br)ccc3c21 | 104% (inactive)
CC(C)CCNCC(O)Cn1c2ccccc2c2ccccc21 (stereo not given) | -14.8% (active)
CCOC(=O)Nc1ccc2nc(Sc3ccc(Cl)cc3)sc2c1 | 10.1% (inactive)
NC1=CC(=O)c2ccccc2C1=O | 81.6% (inactive)
C(=C\c1n(Cc2ccc3ccccc3c2)c(-c2ccccc2)c(-c2ccccc2)[n+]1Cc1ccc2ccccc2c1)/c1ccccc1 | -42% (active)
COc1ccc2c(c1)C(=O)c1c-2c(=O)n(CCCN(C)C)c2cc(OC)c(OC)cc12 | 74.8% (inactive)
CC(C)c1ccc(C(=O)Nc2sc3c(c2C(N)=O)CCC(=O)C3)cc1 | -11.5% (active)
O=C(Nc1ccc(F)cc1)Nc1ccccc1CNc1nc(Nc2ccc(OCCN3CCCC3)cc2)ncc1Cl | -39.6% (active)
COc1ccc(-c2nc3ccccc3n3cccc23)cc1 | 104% (inactive)

From PubChem BioAssay (NCI)
